This note sets out measurements from ChEMBL document CHEMBL4513149, “CO-ADD screening of MMV (CH) - MMV compounds” (2021).

In one experiment the test system is Klebsiella pneumoniae. The note with it: Concentration 20 uM; ASSAY_TEST Inhibition of Bacterial Growth; detection method Absorption (OD600); MEDIA CAMHB; plate type 384well; NBS; CORNING #3640; time 18 hr.
The next experiment deals with Candida albicans. The note with it: 20 µM.
For the next experiment, the system named is Cryptococcus neoformans. To be noted: Concentration 20 uM; ASSAY_TEST Inhibition of Fungal Growth; detection method Resazurin; Absorption (OD600-OD570); plate type 384well; NBS; CORNING #3640.

Structures are written as SMILES. Measured potencies and affinities stand elsewhere.

With `CC1(COc2ccc(N3CCC(Oc4ccc(OC(F)(F)F)cc4)CC3)cc2)Cn2cc([N+](=O)[O-])nc2O1` (stereo not given), the Inhibition in the experiment on Klebsiella pneumoniae was 19.71%; in the experiment on Candida albicans it was 20.4%; in the experiment with Cryptococcus neoformans, -2.75%.
As to `CNC(=O)c1nn(C)c2c1C(C)(C)Cc1cnc(Nc3ccc(N4CCN(C)CC4)cc3)nc1-2` [MILCICLIB], the Inhibition was -10.97% in the experiment on Klebsiella pneumoniae, 4.83% in the experiment on Candida albicans and -4.76% with Cryptococcus neoformans.
For the molecule `c1ccc(-c2[nH]c3ccccc3c2C(c2ccccn2)N2CCCC2)cc1` (stereo not given), the Inhibition is 11.72% with Klebsiella pneumoniae, 1.35% with Candida albicans and -10.11% in the experiment on Cryptococcus neoformans.
For the molecule `CCCCN(CCCC)c1c(C#N)cc(S(=O)(=O)Nc2ccccc2)cc1C#N`, the values for the Inhibition in the experiment with Klebsiella pneumoniae, in the experiment with Candida albicans and in the experiment with Cryptococcus neoformans were 5.16%, 3.66% and -9.03%, respectively.
Turning to `CCCn1c(CNc2ccccc2O)nc2ccccc21`, the Inhibition is 12.8% in the experiment with Klebsiella pneumoniae, -0.42% in the experiment with Candida albicans and -15.95% with Cryptococcus neoformans.
Turning to `COc1cccc(-c2cc3c(Nc4cccnc4)nccc3[nH]2)c1`, the Inhibition is 4.5% in the experiment on Klebsiella pneumoniae, 3.5% with Candida albicans and -6.63% in the experiment with Cryptococcus neoformans.
On the same counts, the results for `CN1CCCN(C(c2ccccc2)c2ccc(Cl)cc2)CC1` (stereo not given) [HOMOCHLORCYCLIZINE] are 10.44%, 2.84% and -6.27%.
In the same order, the values of `CCN(CC)CCCCCCNc1cc(OC)cc2c(C)ccnc12.Cc1ccc(S(=O)(=O)O)cc1` are 14.1%, 2.19% and 2.4%.
On to `Cc1ccc(NC(=O)c2nc[nH]c2C(=O)Nc2nc3ccccc3[nH]2)c(C)c1`, for which the Inhibition is 13.9% with Klebsiella pneumoniae, 23.3% in the experiment on Candida albicans and -8.94% in the experiment with Cryptococcus neoformans.
On the same counts, the results for `O=C(NCCc1c[nH]c2ccccc12)c1cc2ccccc2oc1=O` are 9.33%, 4.19% and -9.92%.
Consider `CS(=O)(=O)N1CCC(Cn2nc(Cc3cccc4ccccc34)c3c(N)ncnc32)CC1`, for which the Inhibition in the experiment on Klebsiella pneumoniae was 11.77%; in the experiment on Candida albicans, 2.39%; with Cryptococcus neoformans, -6.98%.
On the same counts, the results for `C[C@H](C(N)=O)N1CCCC[C@H]1c1ccc(OCc2cccc(F)c2)cc1` are 11.66%, 2.64% and -9.53%.
As to `O=C(NCCc1ccn(-c2ccccc2)n1)C1CCCCC1`, the Inhibition in the experiment with Klebsiella pneumoniae was 6.33%; in the experiment with Candida albicans, 3.92%; in the experiment with Cryptococcus neoformans, -9.22%.
Regarding `CCn1cnc2c(Nc3cc(F)cc(F)c3)nc(C#N)nc21`, the Inhibition in the experiment with Klebsiella pneumoniae was 8.51%; in the experiment with Candida albicans, 3.4%; in the experiment on Cryptococcus neoformans, -1.23%.
Consider `Cn1ncc2c(N3CCOCC3)nc(NCCc3c[nH]c4ccccc34)nc21` [TDR79432], for which the Inhibition is 9.02% in the experiment on Klebsiella pneumoniae, 4.1% in the experiment with Candida albicans and -8.59% with Cryptococcus neoformans.
For `O=C(C1CCN(c2cc(-n3cccc3)ncn2)CC1)N1CCc2ccccc2C1`, the Inhibition was -8.74% with Klebsiella pneumoniae, 10% in the experiment on Candida albicans and 3.06% in the experiment with Cryptococcus neoformans.
`Nc1ncnc2c1ncn2C[C@@H](O)[C@@H](O)C(=O)O` [ERITADENINE]: the Inhibition was 17.23% with Klebsiella pneumoniae, 3.88% with Candida albicans and -6.54% in the experiment with Cryptococcus neoformans.
On the same counts, the results for `Cc1cc(C)n(-c2ccc(NC(=O)C3CCN(Cc4cnc(C)s4)CC3)cc2)n1` are 8.14%, 2.85% and -6.76%.
As to `N#Cc1ccc(-c2ccc(OCC(N)=O)cc2)cc1`, the figures for the Inhibition in the experiment on Klebsiella pneumoniae, in the experiment on Candida albicans and in the experiment on Cryptococcus neoformans were 5.71%, 3.25% and -13.05%, respectively.
In the case of `CS(=O)(=O)Cc1nc2ccccc2oc1=O`, the Inhibition is 16.91% in the experiment with Klebsiella pneumoniae, 1.55% in the experiment on Candida albicans and -16.09% with Cryptococcus neoformans.
As for `CCCCOC(=O)Nc1cc2nc(C3CCCCC3)[nH]c2cc1N1CCCC1`, the Inhibition in the experiment on Klebsiella pneumoniae was 3.91%; in the experiment with Candida albicans, 3.13%; in the experiment with Cryptococcus neoformans it was -8.19%.
Turning to `Cc1ccc(-c2cc(C(=O)Nc3cccnc3)c3cc(Br)ccc3n2)cc1`, the results for the Inhibition with Klebsiella pneumoniae, with Candida albicans and in the experiment on Cryptococcus neoformans were 15.62%, 4.34% and -8.45%, respectively.
In the same order, the values of `COC(=O)c1ccc(F)cc1NS(=O)(=O)c1cccc(-c2cnn(Cc3ccccc3)c2)c1` are 14.02%, 6.83% and 12.85%.
For `Cc1ccccc1CN1CCC(O)(c2ccc(Cl)c(C(F)(F)F)c2)CC1`, the Inhibition with Klebsiella pneumoniae was 11.69%; with Candida albicans it was 3.22%; in the experiment with Cryptococcus neoformans, -6.41%.
In the case of `CC(=O)N1CCc2cc3nc(C)cc(C)c3cc21`, the results for the Inhibition with Klebsiella pneumoniae, with Candida albicans and in the experiment with Cryptococcus neoformans were 14.03%, 4.19% and -7.03%, respectively.
In the case of `CN1CCN(c2cc(-c3ccc(F)cc3)nc(-c3ccncc3)n2)CC1`, the Inhibition in the experiment with Klebsiella pneumoniae is 4.2%; in the experiment on Candida albicans, 3.25%; with Cryptococcus neoformans it was -11.56%.
As for `CCc1ccc([C@@H]2C[C@H](C(F)(F)F)n3ncc(C(=O)NCc4ccc(OC)cc4)c3N2)cc1`, the Inhibition was 2.88% in the experiment with Klebsiella pneumoniae, 5.42% in the experiment on Candida albicans and -1.28% with Cryptococcus neoformans.
On to `CC(=O)Nc1ccc(-c2noc(CC3CCCN(Cc4cccc(F)c4C)C3)n2)cc1` (stereo not given), for which the Inhibition with Klebsiella pneumoniae is 14.96%; with Candida albicans, 3.14%; in the experiment with Cryptococcus neoformans, -9.66%.
`O=C(NC1=NCCS1)c1sc2cc(F)ccc2c1Cl`: the Inhibition with Klebsiella pneumoniae was 1.67%; in the experiment on Candida albicans, 8.69%; with Cryptococcus neoformans, -16.39%.
In the case of `Cc1nc(-c2cccc(NCc3ccccc3)c2)[nH]c1C`, the Inhibition with Klebsiella pneumoniae is 18.74%; in the experiment on Candida albicans, 2.98%; in the experiment on Cryptococcus neoformans, -12.15%.
As to `O=C(Nc1cccc(-c2ccc(NCCCN3CCCC3)nc2)c1)c1ccccc1`, the Inhibition with Klebsiella pneumoniae worked out at 8.2%; in the experiment on Candida albicans it was 3.22%; with Cryptococcus neoformans it was 16.14%.
In the case of `FC(F)(F)c1nnc2ccc(Cl)nn12`, the Inhibition amounted to 7.1% in the experiment with Klebsiella pneumoniae, 2.55% in the experiment on Candida albicans and 2.75% in the experiment with Cryptococcus neoformans.
Regarding `COc1cc(NC(=O)Cc2nn(C)c(=O)c3ccccc23)ccc1Cl`, the Inhibition with Klebsiella pneumoniae is 12.64%; in the experiment on Candida albicans, 6.72%; in the experiment on Cryptococcus neoformans, -0.85%.
Take `CCC(Sc1nc2ccccc2o1)C(=O)Nc1nnc(C)s1` (stereo not given): the Inhibition is -2.47% in the experiment on Klebsiella pneumoniae, 4.83% in the experiment with Candida albicans and -9.17% with Cryptococcus neoformans.
For the molecule `CCNC(=O)C(C)Nc1nc(-c2cccnc2)nc2sc(C)c(C)c12` (stereo not given), the Inhibition in the experiment with Klebsiella pneumoniae was -9.71%; in the experiment with Candida albicans, 5.77%; in the experiment with Cryptococcus neoformans, -4.41%.
